These results are taken from the supplement of paper PMC9694430.
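Also: purified Escherichia coli-expressed rice kinase domain construct.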

In the assay the test system is LOC_OS01G57100-cb003. Description: thermal shift delta Tm vs DMSO control; higher = stronger stabilization (binding). The settings on record: 12.5 µM; protein concentration 2 µM. The method, boiled down:
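Rice kinase domain constructs, made in E. coli and purified, were placed in 96-well plates at 2 μM in 19.5 μl of 100 mM potassium phosphate pH 7.5, 150 mM NaCl, 10% glycerol and 5 × SYPRO Orange, with compound in DMSO. A temperature ramp from 25°C to 95°C at 0.05°C/s was used for differential scanning fluorimetry. The melting temperature shift is a triplicate mean compared with DMSO-only protein, derived from Boltzmann fits.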
Consider `COc1ccc(CC(=O)Nc2nc3c(s2)CCc2ccccc2-3)cc1OC`, for which the “thermal shift delta Tm” value worked out at 2.6 °C. The same measure for `CNS(=O)(=O)Nc1nccc(Cc2c(C)c3ccc(Oc4ncccn4)cc3oc2=O)c1F`: 1.4 °C; for `C[C@H](NC(=O)/C(C#N)=C/c1cccc(Br)n1)c1ccccc1`: 2.09 °C. For the compound `COc1ccc(COc2cc3oc(=O)c4cc(C(C)O)ccc4c3cc2OC)cc1` (configuration not stated) [Palomid 529 (P529)], the “thermal shift delta Tm” value came out at 2.39 °C. The same measure for `CC(C)(C)Cn1c(N)nc2ccc(-c3[nH]c(C(C)(C)C)nc3-c3ccc(F)cc3)nc21`: -3.53 °C.

Regarding `COc1ccccc1-c1cc(Nc2cccc(CS(N)(=O)=O)c2)ncn1`, the “thermal shift delta Tm” value was 2.72 °C. The same measure for `Cn1cnc(N)c2ncnc1-2` [3-Methyladenine (3-MA)]: 1.89 °C; for `C=CC(=O)N[C@H]1CCOC[C@H]1Nc1ncc2cc(-c3c(Cl)c(OC)cc(OC)c3Cl)ccc2n1`: 2.49 °C. In the case of `CCS(=O)(=O)Nc1ccc2c(c1)/C(=C(/Nc1ccc(CN3CCCCC3)cc1)c1ccccc1)C(=O)N2` [Hesperadin], the “thermal shift delta Tm” value was found to be 1.29 °C. Then `Cc1cc(Nc2cc(N3CCN(C)CC3)nc(/C=C/c3ccccc3)n2)n[nH]1` [ENMD-2076 L-(+)-Tartaric acid], with 1.16 °C; and `Cc1ccc(F)c(NC(=O)Nc2ccc(-c3cccc4[nH]nc(N)c34)cc2)c1` [Linifanib (ABT-869)], with -0.27 °C; and `CO[C@H]1C[C@@H]2CC[C@@H](C)[C@@](O)(O2)C(=O)C(=O)N2CCCC[C@H]2C(=O)O[C@H]([C@H](C)C[C@@H]2CC[C@@H](OCCO)[C@H](OC)C2)CC(=O)[C@H](C)/C=C(\C)[C@@H](O)[C@@H](OC)C(=O)[C@H](C)C[C@H](C)/C=C/C=C/C=C/1C` [Everolimus (RAD001)], with 0.99 °C. The same measure for `CCCCCCCCCCCCCCCCn1cc[n+](Cc2ccccc2)c1C`: -6.09 °C. Then `O=C(/C=C/c1ccc(O)c(O)c1)c1ccc(O)cc1O` [Butein], with 4.85 °C; and `NC(=O)c1ncn([C@@H]2O[C@H](CO)[C@@H](O)[C@H]2O)c1N` [AICAR (Acadesine)], with 1.35 °C; and `COCCOc1ccc2c(c1)ncn2-c1ccc2cccc(N3CCC(N)CC3)c2n1`, with 1.13 °C. For `CCCCCCCCCCCCCCCCCCOP(=O)([O-])OC1CC[N+](C)(C)CC1` [Perifosine (KRX-0401)], the “thermal shift delta Tm” value was -2.51 °C. Then `COc1ccc(-c2ccc3c(N4CCOCC4)nc(N4C[C@@H](C)O[C@@H](C)C4)nc3n2)cc1CO`, with 0.55 °C; and `Cc1cc(Nc2nc(N[C@@H](C)c3ccc(F)cc3)c(C#N)cc2F)n[nH]1`, with 0.56 °C. Then `O=c1nc(N2CCOCC2)oc2c(-c3cccc4c3sc3ccccc34)cccc12`, with 1.63 °C; and `Cn1cc(-c2ccc3nnc(C(F)(F)c4ccc5ncccc5c4)n3n2)cn1`, with 1.42 °C. `Cc1cc(C(C)Nc2ccccc2)c2nc(N3CCOCC3)cc(=O)n2c1` (configuration not stated): the “thermal shift delta Tm” value worked out at 0.23 °C. The same measure for `COc1cc(N2CCC(N(C)C)CC2)ccc1Nc1ncc(Cl)c(Nc2ccccc2P(C)(C)=O)n1`: 4.55 °C; for `CC(C)c1cnn2c(NCc3ccccc3)cc(NCCCCCCN)nc12`: 0.82 °C.

With `Cc1cc([C@@H](C)Nc2ccccc2C(=O)O)c2nc(N3CCOCC3)cc(=O)n2c1`, the “thermal shift delta Tm” value is 1.15 °C. The same measure for `CC(C)NC(=O)C1CCC(n2c(NC(=O)c3ccc(F)cc3)nc3ccc(CN4CCC(C(C)(C)O)CC4)cc32)CC1` (configuration not stated) [Belizatinib (TSR-011)]: 0.68 °C; for `COc1ccc(-c2ccc3ncc4c(c3c2)n(-c2ccc(N3CCNCC3)c(C(F)(F)F)c2)c(=O)n4C)cn1`: 1.82 °C; for `CN1CCN(c2ccc3nc(-c4c(N)c5c(F)cccc5[nH]c4=O)[nH]c3c2)CC1` [Dovitinib (TKI-258, CHIR-258)]: -0.17 °C. The same measure for `NC(=O)c1ccc2nc(-c3ccc(Oc4ccc(Cl)cc4)cc3)[nH]c2c1` [Chk2 Inhibitor II (BML-277)]: -0.91 °C. Then `CC1(C)OCCn2c1nc1c(N3CCOCC3)nc(-c3cnc(N)nc3)nc12`, with -0.05 °C; and `C=CC(=O)Nc1cccc(Nc2nc(Nc3ccc(OCCOC)cc3)ncc2F)c1`, with 1.56 °C; and `NC(=O)c1cnc(N[C@@H]2CCCC[C@@H]2N)nc1Nc1cccc(-n2nccn2)c1`, with 2.55 °C. In the case of `CNC(=O)c1cc(Oc2ccc3nc(N[C@@H]4CCCC[C@H]4O)sc3c2)ccn1`, the “thermal shift delta Tm” value worked out at 1.55 °C. Then `CCn1c2ccccc2c2cc(Nc3ccnc(NCCCN4CCOCC4)n3)ccc21`, with 0.92 °C.

`CCC(=O)Nc1cccc(Oc2nc(Nc3ccc(N4CCN(C)CC4)cc3OC)ncc2Cl)c1`: the “thermal shift delta Tm” value is 0.87 °C. Then `CN1CCN(c2nc(C3=C(c4c[nH]c5ccccc45)C(=O)NC3=O)c3ccccc3n2)CC1` [Sotrastaurin], with 2.03 °C; and `C=CCc1ccc(O)c(-c2ccc(O)c(CC=C)c2)c1` [Honokiol], with 2.73 °C.
